# Test results taken from PubChem BioAssay (NCI).
# Several values for one entry are separate records, joined by “and”; a condition that tells them apart may be missing. Identical values can stand only once. About 79,000 compounds went through this panel and 15% of them were active in at least one assay; those are over-represented in the sample as a whole. Values without a mark were called inactive. Activity calls are given as the source filed them. Rule as the data show it: active = growth inhibition above about 70%; inactive = the rest.
# Legend:
# [1] = NCI Yeast Anticancer Drug Screen. Data for the rad50 strain (AID 155);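 also: 0% = growth of vehicle-only cultures of the same strain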; settings: S. cerevisiae rad50 strain growth inhibition; at 50.0 µM; stronger effect = higher value
# In short: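 Relative growth inhibition (compound vs vehicle) was measured in yeast with a defined repair-gene alteration.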
# [2] = NCI Yeast Anticancer Drug Screen. Data for the sgs1 mgt1 strain (AID 161);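 also: 0% = growth of cultures given vehicle only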; settings: S. cerevisiae sgs1 mgt1 strain, stronger effect = higher value
# In short: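 This yeast growth screen uses a strain with defined DNA-repair lesions; compound-treated growth is compared with vehicle-treated growth.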
# [3] = NCI Yeast Anticancer Drug Screen. Data for the cln2 rad14 strain (AID 165);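 also: 0% = growth equal to vehicle treated cultures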; settings: S. cerevisiae cln2 rad14 strain, stronger effect = higher value
# In short: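 Readout is yeast growth inhibition versus vehicle-treated controls, using a strain with cln2 and rad14 alterations exposed to compound.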
# [4] = NCI Yeast Anticancer Drug Screen. Data for the bub3 strain (AID 167); settings: S. cerevisiae bub3 mutant strain, stronger effect = higher value
# In short: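 Screening used yeast with an engineered genetic alteration affecting cell cycle control. Compound-exposed cultures were compared with vehicle cultures, and reduced growth was taken as inhibition.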
# [5] = NCI Yeast Anticancer Drug Screen. Data for the mlh1 rad18 strain (AID 175); settings: S. cerevisiae mlh1 rad18 strain growth inhibition, stronger effect = higher value
# In short: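 Genetically defined yeast (DNA repair-deficient) exposed to compounds; growth inhibition determined relative to vehicle.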
# [6] = NCI Yeast Anticancer Drug Screen. Data for the mec2-1 strain (AID 157); settings: S. cerevisiae mec2-1 strain, stronger effect = higher value
# In short: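 Mutant yeast (mec2-1) grown with compound; growth inhibition relative to vehicle control reported.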
# [7] = at 5.0 µM (retest, dose inferred, filed as 0.5)
# [8] = at 50.0 µM (retest, dose inferred, filed as 5.0)
smiles,measurement,setting,value
Cc1cc(Cl)ccc1OCCCC(=O)O,growth inhibition,[1],28.4%
same,growth inhibition,[2]; at 50.0 µM,41.5%
same,growth inhibition,[3]; at 50.0 µM,21%
same,growth inhibition,[4]; at 50.0 µM,47.1%
same,growth inhibition,[5]; at 50.0 µM,15.4%
CCOC(=O)CC(=O)c1ccccc1,growth inhibition,[1],16.9% and -9.6%
same,growth inhibition,[6]; at 50.0 µM,-17.6% and -2%
same,growth inhibition,[5]; at 50.0 µM,14.1% and -15.7%
CC/C(=C\c1ccccc1)[N+](=O)[O-],growth inhibition,[6]; [7],11%
same,growth inhibition,[6]; [8],100% (active)
same,growth inhibition,[2]; [7],25%
same,growth inhibition,[2]; [8],100% (active)
same,growth inhibition,[3]; [7],14%
same,growth inhibition,[3]; [8],99% (active)
same,growth inhibition,[4]; [7],28%
same,growth inhibition,[4]; [8],100% (active)
same,growth inhibition,[5]; [7],-13%
same,growth inhibition,[5]; [8],98% (active)
CCCCCCCCCCNP(=S)(NCCCCCCCCCC)c1ccccc1,growth inhibition,[1],26.8%
same,growth inhibition,[6]; at 50.0 µM,4.7%
same,growth inhibition,[2]; at 50.0 µM,27.9%
same,growth inhibition,[4]; at 50.0 µM,-14.8%
same,growth inhibition,[5]; at 50.0 µM,2.6%
[N-]=[N+]=NP1(=O)OC(c2ccccc2)=CCN1c1ccccc1 (stereo unspecified),growth inhibition,[6]; at 50.0 µM,-9.5%
same,growth inhibition,[2]; at 50.0 µM,-8.45%
same,growth inhibition,[3]; at 50.0 µM,20.7%
same,growth inhibition,[4]; at 50.0 µM,8.65%
same,growth inhibition,[5]; at 50.0 µM,-4.1%
COc1ccc2nc3ccccc3nc2c1 (tested in a mixture with another compound),growth inhibition,[6]; at 50.0 µM,35.2%
same,growth inhibition,[2]; at 50.0 µM,27.2%
same,growth inhibition,[3]; at 50.0 µM,19.6%
same,growth inhibition,[4]; at 50.0 µM,24.1%
same,growth inhibition,[5]; at 50.0 µM,30.8%
O=C(O)c1ccccc1,growth inhibition,[6]; at 50.0 µM,-0.2% and -17.9%
same,growth inhibition,[2]; at 50.0 µM,-14.8% and 33.1%
same,growth inhibition,[3]; at 50.0 µM,-10.7% and -12%
same,growth inhibition,[4]; at 50.0 µM,-20.5% and -3.8%
same,growth inhibition,[5]; at 50.0 µM,-38.4% and 10.8%
O=S(O)O.O=S(O)O.[Co].[NH2-].[NH2-].[NH2-].[NH2-],growth inhibition,[6]; [7],-1%
same,growth inhibition,[6]; [8],7%
same,growth inhibition,[6]; at 50.0 µM,29.4%
same,growth inhibition,[2]; [7],20%
same,growth inhibition,[2]; [8],22%
same,growth inhibition,[2]; at 50.0 µM,2.5%
same,growth inhibition,[3]; [7],33%
same,growth inhibition,[3]; [8],16%
same,growth inhibition,[3]; at 50.0 µM,47.9%
same,growth inhibition,[4]; [7],12%
same,growth inhibition,[4]; [8],5%
same,growth inhibition,[4]; at 50.0 µM,-5.25%
same,growth inhibition,[5]; [7],3%
same,growth inhibition,[5]; [8],26%
same,growth inhibition,[5]; at 50.0 µM,16%
C=CCc1cc(C=C(C#N)C#N)cc(OC)c1O,growth inhibition,[1],-0.15%
same,growth inhibition,[2]; at 50.0 µM,10.7%
same,growth inhibition,[4]; at 50.0 µM,9.05%
same,growth inhibition,[5]; at 50.0 µM,11.7%
[C-]#[O+].[C-]#[O+].[C-]#[O+].[Mo].c1ccc([PH+](CC[As](c2ccccc2)c2ccccc2)CC[As](c2ccccc2)c2ccccc2)cc1,growth inhibition,[6]; at 50.0 µM,9.45%
same,growth inhibition,[2]; at 50.0 µM,21.1%
same,growth inhibition,[3]; at 50.0 µM,19.2%
same,growth inhibition,[4]; at 50.0 µM,6.7%
same,growth inhibition,[5]; at 50.0 µM,28.9%
NNC(=O)NC(=O)NN,growth inhibition,[1],1.25%
same,growth inhibition,[6]; at 50.0 µM,5.4%
same,growth inhibition,[2]; at 50.0 µM,4.6%
same,growth inhibition,[4]; at 50.0 µM,-0.15%
same,growth inhibition,[5]; at 50.0 µM,9.6%
Clc1cc[c]([Pb]([Cl])([Cl])[c]2ccc(Cl)cc2)cc1,growth inhibition,[6]; at 50.0 µM,17%
same,growth inhibition,[2]; at 50.0 µM,27.9%
same,growth inhibition,[3]; at 50.0 µM,52.2%
same,growth inhibition,[4]; at 50.0 µM,36.5%
same,growth inhibition,[5]; at 50.0 µM,13.7%
O=C1CC2OCC=C3CN4CCC56c7ccccc7N1C5C2C3CC46 (stereo unspecified) (tested in a mixture with another compound),growth inhibition,[1],25% and 2.65% and 6.9%
same,growth inhibition,[6]; at 50.0 µM,-7.15% and 22.6% and -14.6%
same,growth inhibition,[2]; at 50.0 µM,-15.7% and -7.3% and -9.45%
same,growth inhibition,[4]; at 50.0 µM,3.35% and 5.1% and -9.9%
same,growth inhibition,[5]; at 50.0 µM,5.7% and 9.45% and 10.1%
CCC(=O)O.[Ag],growth inhibition,[2]; [7],99% (active)
same,growth inhibition,[2]; [8],98% (active)
same,growth inhibition,[2]; at 50.0 µM,91.6% (active)
same,growth inhibition,[3]; [7],98% (active)
same,growth inhibition,[3]; [8],97% (active)
same,growth inhibition,[3]; at 50.0 µM,90.3% (active)
same,growth inhibition,[4]; [7],99% (active)
same,growth inhibition,[4]; [8],97% (active)
same,growth inhibition,[4]; at 50.0 µM,91% (active)
same,growth inhibition,[5]; [7],99% (active)
same,growth inhibition,[5]; [8],97% (active)
same,growth inhibition,[5]; at 50.0 µM,90.3% (active)
Oc1ccc(C=NCC2CCCC[N-]2)c(O)c1.Oc1ccc(C=NCC2CCCC[N-]2)c(O)c1.[Ni+2] (stereo unspecified),growth inhibition,[6]; at 50.0 µM,8%
same,growth inhibition,[2]; at 50.0 µM,6.55%
same,growth inhibition,[3]; at 50.0 µM,5.15%
same,growth inhibition,[4]; at 50.0 µM,11.2%
same,growth inhibition,[5]; at 50.0 µM,-8.4%
C=CCn1cc2c3c(cccc31)C1CC(C)CN(C)C1C2 (stereo unspecified),growth inhibition,[1],34.5%
same,growth inhibition,[6]; at 50.0 µM,36%
same,growth inhibition,[2]; at 50.0 µM,25%
same,growth inhibition,[4]; at 50.0 µM,33.6%
same,growth inhibition,[5]; at 50.0 µM,28.9%
CCOC(CNCc1cccnc1)OCC,growth inhibition,[6]; at 50.0 µM,-10.6%
same,growth inhibition,[2]; at 50.0 µM,-23.6%
same,growth inhibition,[3]; at 50.0 µM,5.9%
same,growth inhibition,[4]; at 50.0 µM,-13.7%
same,growth inhibition,[5]; at 50.0 µM,-17.3%
NNC(=O)c1ccc(N)cc1,growth inhibition,[1],-12.1%
same,growth inhibition,[2]; at 50.0 µM,-8.3%
same,growth inhibition,[3]; at 50.0 µM,6.05%
same,growth inhibition,[4]; at 50.0 µM,4.75%
same,growth inhibition,[5]; at 50.0 µM,7.1%
O=C([CH-]C(=O)c1ccccc1)c1ccccc1.O=C([CH-]C(=O)c1ccccc1)c1ccccc1.O=C([CH-]C(=O)c1ccccc1)c1ccccc1.[Nd+3].[OH3+],growth inhibition,[6]; [7],43%
same,growth inhibition,[6]; [8],100% (active)
same,growth inhibition,[6]; at 50.0 µM,93.8% (active)
same,growth inhibition,[2]; [7],55%
same,growth inhibition,[2]; [8],100% (active)
same,growth inhibition,[2]; at 50.0 µM,93.8% (active)
same,growth inhibition,[4]; [7],61%
same,growth inhibition,[4]; [8],99% (active)
same,growth inhibition,[4]; at 50.0 µM,92.5% (active)
same,growth inhibition,[5]; [7],60%
same,growth inhibition,[5]; [8],100% (active)
same,growth inhibition,[5]; at 50.0 µM,91.2% (active)
